Measured values: PubChem BioAssay AID651903 (Broad Institute, 2012)
Among all 22,000 compounds or so, about 1,100 (5%) were called active. The full list was thinned out, with actives kept by preference. Values without a mark were called inactive. Cut-off read from the data, not from the text of the source: active = activity score above about 55%; inconclusive = no clear call, values can overlap the other calls; inactive = below that.

Experiment: T. cruzi growth inside host cells – cell-based, plate reader, single point, set 2, primary screen (AID 651903);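 note: parasites and compound incubated about four days before reading; 0% = median of neutral control wells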
Conditions: intracellular Trypanosoma cruzi in host cells, at 5.01 µM, hits give high values

Row | SMILES | activity score (inhibition)
1 | Cc1noc(C)c1S(=O)(=O)N(C)C[C@H]1Oc2ccc(NC(=O)Nc3cccc4ccccc34)cc2CC(=O)N([C@@H](C)CO)C[C@H]1C | 23.8%
2 | C[C@@H]1CN([C@@H](C)CO)C(=O)c2cccc(NC(=O)c3ccc(-c4nccs4)cc3)c2O[C@@H]1CN(C)S(=O)(=O)c1ccccc1 | 24.8%
3 | C[C@H](CO)N1C[C@H](C)[C@H](CN(C)S(=O)(=O)c2cccs2)Oc2ccc(NS(=O)(=O)c3ccc(Cl)cc3)cc2CC1=O | -17%
4 | C[C@H](CO)N1C[C@H](C)[C@H](CN(C)C(=O)Nc2ccccc2)Oc2c(NC(=O)Nc3ccc(C(F)(F)F)cc3)cccc2C1=O | 70.2% (active)
5 | COc1ccc(S(=O)(=O)N(C)C[C@H]2OCc3cnnn3CCCC(=O)N([C@H](C)CO)C[C@H]2C)cc1 | 0.901%
6 | CC(C)NC(=O)N(C)C[C@@H]1OCCCC[C@@H](C)Oc2ccc(NC(=O)Nc3ccccc3)cc2C(=O)N([C@H](C)CO)C[C@@H]1C | -24.2%
7 | C[C@@H]1CN([C@@H](C)CO)C(=O)Cc2cc(NC(=O)Cc3ccccc3)ccc2O[C@@H]1CN(C)Cc1ccc(Oc2ccccc2)cc1 | 65.6% (active)
8 | C[C@H](CO)N1C[C@H](C)[C@H](CN(C)S(C)(=O)=O)Oc2c(NC(=O)Nc3cccc4ccccc34)cccc2C1=O | -17.4%
9 | C[C@H]1CN([C@@H](C)CO)C(=O)Cc2cc(NS(=O)(=O)c3ccc(Cl)cc3)ccc2O[C@H]1CN(C)S(C)(=O)=O | -19.4%
10 | C[C@H](CO)N1C[C@H](C)[C@H](CN(C)S(=O)(=O)c2ccc(F)cc2)Oc2ncc(-c3ccc(F)cc3)cc2C1=O | 30.4%
11 | C[C@H]1CN([C@@H](C)CO)C(=O)c2cc(NC(=O)c3ccncc3)ccc2O[C@H]1CN(C)Cc1ccc(C(=O)Nc2ccccc2N)cc1 | 37.7%
12 | C[C@@H]1CN([C@@H](C)CO)C(=O)Cc2cc(NC(=O)Cc3ccccc3)ccc2O[C@@H]1CN(C)Cc1ccc2c(c1)OCO2 | 32.2%
13 | COc1ccc(NC(=O)Nc2ccc3c(c2)CC(=O)N([C@H](C)CO)C[C@H](C)[C@H](CN(C)S(=O)(=O)c2ccccc2)O3)cc1 | -4.14%
14 | C[C@H](CO)N1C[C@H](C)[C@H](CN(C)Cc2ccc(C(F)(F)F)cc2)Oc2ccc(N(C)C)cc2CC1=O | 50.9%
15 | C[C@@H]1CN([C@H](C)CO)C(=O)c2cc(NC(=O)Nc3ccc4c(c3)OCO4)ccc2O[C@@H]1CN(C)Cc1ccc(C(F)(F)F)cc1 | 2.66%
16 | C[C@H]1CN([C@@H](C)CO)C(=O)c2cccc(NC(=O)c3ccc(-c4nccs4)cc3)c2O[C@@H]1CN(C)C(=O)Nc1ccc(C(F)(F)F)cc1 | -8.3%
17 | C[C@H](CO)N1C[C@H](C)[C@@H](CN(C)S(=O)(=O)c2ccc(F)cc2)Oc2ccc(NC(=O)CCC(F)(F)F)cc2C1=O | 4.98%
18 | C[C@@H]1CN([C@H](C)CO)C(=O)c2cccc(NC(=O)c3nc4ccccc4s3)c2O[C@H]1CN(C)S(=O)(=O)c1ccc(Cl)cc1 | 67.6% (active)
19 | C[C@H](CO)N1C[C@H](C)[C@@H](CN(C)Cc2ccc(C(=O)Nc3ccccc3N)cc2)Oc2c(NC(=O)c3ccc(-c4nccs4)cc3)cccc2C1=O | 64% (active)
20 | C[C@H]1CN([C@@H](C)CO)C(=O)c2cccc(NC(=O)Nc3ccc(C(F)(F)F)cc3)c2O[C@@H]1CN(C)Cc1ccccc1 | 8.46%
21 | C[C@@H]1CN([C@@H](C)CO)C(=O)c2cccc(N(C)C)c2O[C@@H]1CN(C)S(C)(=O)=O | -23.1%
22 | COc1ccc(CN(C)C[C@H]2Oc3c(NC(=O)Nc4ccccc4)cccc3C(=O)N([C@@H](C)CO)C[C@@H]2C)cc1 | 6.85%

Row | SMILES | activity score (inhibition)
23 | CC(C)NC(=O)N(C)C[C@@H]1Oc2c(cccc2N(C)C)C(=O)N([C@H](C)CO)C[C@@H]1C | -30.9%
24 | COc1ccc(NC(=O)Nc2ccc3c(c2)CC(=O)N([C@@H](C)CO)C[C@@H](C)[C@@H](CN(C)Cc2ccc(C(F)(F)F)cc2)O3)cc1 | 76% (active)
25 | C[C@@H]1CN([C@H](C)CO)C(=O)c2cc(NC(=O)CCCCCC(=O)Nc3ccccc3N)ccc2O[C@@H]1CN(C)S(=O)(=O)c1ccc(Cl)cc1 | 15.5%
26 | C[C@@H]1CN([C@@H](C)CO)C(=O)c2cccc(NC(=O)C3CCOCC3)c2O[C@H]1CN(C)C(=O)NC1CCCCC1 | 2.53%
27 | Cc1ccc(S(=O)(=O)N(C)C[C@@H]2Oc3ccc(NS(=O)(=O)c4c(C)noc4C)cc3CC(=O)N([C@H](C)CO)C[C@H]2C)cc1 | 4.67%
28 | O=C(O)CCCCCCC(=O)NN=C1CCCCCC1 | -26.3%
29 | C[C@@H]1CN([C@@H](C)CO)C(=O)Cc2cc(NC(=O)Nc3ccccc3)ccc2O[C@@H]1CN(C)S(=O)(=O)c1ccc(F)cc1 | 5.25%
30 | C[C@@H]1CN([C@H](C)CO)C(=O)c2cccc(NC(=O)NC3CCCCC3)c2O[C@H]1CN(C)Cc1ccc(C(F)(F)F)cc1 | 85.3% (active)
31 | C[C@@H]1CCCCO[C@@H](CN(C)C(=O)Nc2ccccc2)[C@@H](C)CN([C@H](C)CO)C(=O)c2cc(NC(=O)Nc3ccc(F)cc3)ccc2O1 | 7.86%
32 | COc1ccc(CN(C)C[C@@H]2Oc3ccc(NC(=O)c4ccncc4)cc3CC(=O)N([C@H](C)CO)C[C@H]2C)cc1 | -3.55%
33 | COc1ccc(NC(=O)N(C)C[C@@H]2Oc3ccc(NC(=O)CCC(F)(F)F)cc3C(=O)N([C@@H](C)CO)C[C@H]2C)cc1 | -13.2%
34 | C[C@@H]1CN([C@@H](C)CO)C(=O)c2cccc(NC(=O)c3ccc(-c4nccs4)cc3)c2O[C@@H]1CN(C)Cc1ccncc1 | 20.7%
35 | CC(C)NC(=O)N(C)C[C@H]1Oc2ccc(NS(C)(=O)=O)cc2CC(=O)N([C@@H](C)CO)C[C@H]1C | -20.6%
36 | Cc1ccc(S(=O)(=O)Nc2ccc3c(c2)CC(=O)N([C@@H](C)CO)C[C@@H](C)[C@@H](CN(C)S(=O)(=O)c2ccccc2)O3)cc1 | 52%
37 | C[C@@H]1CN([C@H](C)CO)C(=O)Cc2cc(NC(=O)Nc3ccc(C(F)(F)F)cc3)ccc2O[C@@H]1CN(C)S(=O)(=O)c1ccccc1 | 70% (active)
38 | Cc1ccc(S(=O)(=O)N(C)C[C@H]2Oc3c(NS(=O)(=O)c4cn(C)cn4)cccc3C(=O)N([C@@H](C)CO)C[C@H]2C)cc1 | -10.8%
39 | C[C@H](CO)N1C[C@H](C)[C@H](CN(C)Cc2ccccc2)Oc2ncc(-c3ccccc3)cc2C1=O | -4.22%
40 | C[C@H](CO)N1C[C@H](C)[C@@H](CN(C)S(=O)(=O)c2ccc(F)cc2)Oc2c(NC(=O)Nc3ccccc3)cccc2C1=O | 14.1%
41 | Cc1cc(C(=O)Nc2cccc3c2O[C@@H](CN(C)S(=O)(=O)c2ccc(F)cc2)[C@@H](C)CN([C@H](C)CO)C3=O)n(C)n1 | 32.3%
42 | C[C@H](CO)N1C[C@H](C)[C@@H](CN(C)Cc2ccc(C(F)(F)F)cc2)Oc2c(NC(=O)NC3CCCCC3)cccc2C1=O | 78.1% (active)
43 | C[C@H]1CN([C@@H](C)CO)C(=O)Cc2cc(NC(=O)Cc3ccccc3)ccc2O[C@@H]1CN(C)Cc1ccc(Cl)c(Cl)c1 | 41.9%
44 | C[C@H]1CN([C@@H](C)CO)C(=O)c2cccc(NC(=O)Nc3ccc(C(F)(F)F)cc3)c2O[C@H]1CN(C)S(=O)(=O)c1ccccc1 | 11.5%

Row | SMILES | activity score (inhibition)
45 | C[C@H]1CN([C@@H](C)CO)C(=O)Cc2cc(N(C)C)ccc2O[C@@H]1CN(C)Cc1ccc(-c2ccccc2)cc1 | 68.2% (active)
46 | C[C@@H]1CN([C@@H](C)CO)C(=O)c2cccc(NC(=O)CCCCCC(=O)Nc3ccccc3N)c2O[C@H]1CN(C)C(=O)Nc1cccc2ccccc12 | 0.294%
47 | CC(C)NC(=O)N(C)C[C@@H]1Oc2c(NC(=O)c3nc4ccccc4s3)cccc2C(=O)N([C@H](C)CO)C[C@H]1C | 47.9%
48 | COc1ccc(CN(C)C[C@H]2Oc3ccc(NC(=O)Cc4ccccc4)cc3CC(=O)N([C@@H](C)CO)C[C@@H]2C)cc1 | 71.7% (active)
49 | COc1ccc(S(=O)(=O)N(C)C[C@@H]2Oc3ccc(NS(=O)(=O)c4cn(C)cn4)cc3C(=O)N([C@@H](C)CO)C[C@@H]2C)cc1 | -13%
50 | C[C@H](CO)N1C[C@H](C)[C@H](CN(C)C)Oc2ncc(/C=C/c3ccccc3)cc2C1=O | 71.7% (active)
51 | CC(C)NC(=O)Nc1ccc2c(c1)C(=O)N([C@H](C)CO)C[C@H](C)[C@H](CN(C)C(=O)Nc1ccc(C(F)(F)F)cc1)OCCCC[C@@H](C)O2 | 56.9% (active)
52 | C[C@H]1CN([C@@H](C)CO)C(=O)c2cccc(NS(=O)(=O)c3ccccc3)c2O[C@@H]1CN(C)S(=O)(=O)c1cn(C)cn1 | -19.1%
53 | C[C@H]1CN([C@@H](C)CO)C(=O)Cc2cc(NC(=O)Nc3ccccc3)ccc2O[C@H]1CN(C)Cc1ccncc1 | 6.16%
54 | C[C@H](CO)N1C[C@H](C)[C@H](CN(C)Cc2ccncc2)Oc2ccc(NS(=O)(=O)c3ccc(F)cc3)cc2CC1=O | -4.01%
55 | C[C@H](CO)N1C[C@H](C)[C@H](CN(C)Cc2ccc(C(=O)Nc3ccccc3N)cc2)Oc2ccc(NC(=O)Nc3ccccc3)cc2CC1=O | 48.5%
56 | C[C@H]1CN([C@@H](C)CO)C(=O)CCCn2nncc2CO[C@H]1CN(C)Cc1cccc(C(=O)O)c1 | -16.6%
57 | C[C@@H]1CN([C@H](C)CO)C(=O)c2cccc(NC(=O)c3nc4ccccc4s3)c2O[C@@H]1CN(C)Cc1ccc(Oc2ccccc2)cc1 | 24.2%
58 | CNC[C@@H]1Oc2c(NC(=O)Nc3ccc(OC)cc3)cccc2C(=O)N([C@@H](C)CO)C[C@@H]1C | -23.4%
59 | COc1ccc(S(=O)(=O)N(C)C[C@H]2OCCCC[C@@H](C)Oc3ccc(NC(=O)c4ccncc4)cc3C(=O)N([C@H](C)CO)C[C@@H]2C)cc1 | -7.48%
60 | Cc1ccc(S(=O)(=O)N(C)C[C@@H]2Oc3ccc(NC(=O)Cc4ccccc4)cc3CC(=O)N([C@H](C)CO)C[C@H]2C)cc1 | 4.53%
61 | C[C@@H]1CN([C@@H](C)CO)C(=O)c2cccc(NC(=O)Nc3ccc4c(c3)OCO4)c2O[C@H]1CN(C)C(=O)Nc1cccc2ccccc12 | -8.82%
62 | C[C@@H]1CN([C@@H](C)CO)C(=O)c2cccc(NC(=O)c3ccc(-c4nccs4)cc3)c2O[C@H]1CN(C)Cc1ccc(Cl)c(Cl)c1 | 85.3% (active)
63 | COc1ccc(S(=O)(=O)N(C)C[C@H]2Oc3ccc(NS(=O)(=O)c4ccc(C)cc4)cc3CC(=O)N([C@@H](C)CO)C[C@@H]2C)cc1 | -20.8%
64 | C[C@@H]1CN([C@H](C)CO)C(=O)CCCn2cc(nn2)CO[C@H]1CN(C)S(C)(=O)=O | -20.6%
65 | COc1ccc(NC(=O)N(C)C[C@@H]2Oc3ncc(-c4cccc(OC)c4)cc3C(=O)N([C@H](C)CO)C[C@@H]2C)cc1 | 16.6%
